The campaign covered roughly 53,000 sequences. About 3,700 (7%) were called active. Shown is part of a subset that was picked to be rich in actives. Values without a mark were called inactive.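 How the source made its calls: active means gene knockdowns whose robust z-score for IL-1 alpha signal is at least 2 or at most -2, so actives lie on both sides; inactive means the rest.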

The assay is described as follows: Components of the Cytosolic LPS Sensing Pathway: Gene Identification via Genome-wide siRNA Screen.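 Further: robust z of the log signal after scaling to non-targeting control siRNA wells of the plate.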 The note with it: RAW264.7 macrophages, IL-1a HTRF, actives lie on both sides, screened at 100 nM (by protocol), cells primed 5 h with Pam3CSK4 first. Put shortly:
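Read-out: IL-1a HTRF on supernatant, divided by plate negative-control median ×100, log-transformed and converted to robust z-score. Cells were RAW264.7 given 100 nM siRNA, Pam3CSK4-primed 5 hours, then LipidA-transfected 24 hour.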
In the case of CGACAACAAUCUGGCCUAUTT against Ap2s1, the z-score was 2.09 (active). The value for GCACAGGUGAGCUCUUUGATT against Nudt10 was -1.12; that for GGGUUUCCUACAGAGUACCTT against Amer3 was -0.845. For the sequence “GGUAUGUCUAAGAAAACCATT against Pi4ka”, the z-score was 0.173. For the sequence GGCCAAGCACGAUAAAUACTT against Stub1, the z-score is -1.08. For CCUGAGAUUGGGAAAUUCUTT against Engase the value was 2.02 (active); for GGACCCAAGAAGAUGACGUTT against 0610010K14Rik, -0.694; for GGCCCUUGUUUAAAGCCAUTT against Asns, 0.0954.

As for GAGCUUCUGGCUGAGAUAATT against Espn, the z-score was -0.388. The value for “GGAUGGAGCUACUGAAAUUTT against Dera” was 0.39; that for CCACAGAGUUCCUAUACAATT against Pfkl was -2.52 (active). For CCUUAAAACAGAUCCACUUTT against Nell2 the value was 0.473; for GCCGAUGACACUAUCUACCTT against Cryz, 0.465. For GGUGCCAUCCCAAACUUUATT against Frat2 the value was 0.788; for GCUAUGUGUUGAUUUAAAGTT against Pdk1, 0.422. Consider GCGGAAACUCUCGAAAGUGTT against Dhx34, for which the z-score is -1.52. Take GGUGGUCAGGAAAUGAGUCTT against Lrch4: the z-score is 2.09 (active). The value for CGACCAUACGAAUGCGGCATT against Zfp865 was 0.498; that for GGUCCAAAGAAAGACCCAUTT against Cypt4 was -0.131. On to CCAGUAUGAGAACUACGAUTT against Loxl1, for which the z-score is -0.345. Take GCCCUUGGAAUUUACCACUTT against Aldh8a1: the z-score is -0.546. Consider GGAGAAAUUGCCUUUGAUCTT against Pdik1l, for which the z-score is 0.416. On to CCUUGCCUUUACUACCAGUTT against Olfr15, for which the z-score is -0.187. GGAGAAUGGUUCAUAUCUGTT against Trmt44: the z-score is -0.849.

As for GGAGAGCUUGUUCAAGUGCTT against Zxdc, the z-score was -0.86. For GGAUUCCUGUACAUAUAUUTT against Ube4b the value was -0.501. The value for UCUCCUUCAUUCCAUGUAUTT against Olfr441 was -2.18 (active); that for GGGACCAGAACAAAGUGGUTT against Olfr487 was 0.474; that for GGAUUAAUUAAUACUUGGCTT against Rps9 was 0.986.

In the case of GCAAUGCAAAAGAUGCCCUTT against Chchd7, the z-score is 0.0804. For “GGAUGAAGAAGAUGAAGAUTT against Prepl” the value was -2.62 (active). For CGAUCUGUGAUUGAACCACTT against Pak1, the z-score is -0.0456. The value for GGAGUCUCUGAAGAAAACATT against Hus1 was -0.596. The value for GGAUUCCAUCUUUGUAUGATT against Cbr4 was 0.689; that for GGACAGAACCAUCUGAAGGTT against Aldh18a1 was 1.43; that for GCUAUGCUGUUUUAUGUGATT against Synpr was 0.212. Consider GGAUUAGAAUGUCAUGUCUTT against Ddx20, for which the z-score was -1.28. Regarding “GAGCUGUGAAUGCCUGUGGTT against Lyz2”, the z-score is -2.33 (active). For GGACUGCCUUAAUUAAAGUTT against Coa6, the z-score is 1.7.

For GGAGAAGCUAUGGUAUUACTT against Apc2, the z-score is -0.798. Take GGGAAUUUCGGCUGUUUUATT against Cts8: the z-score was 1.85.

GGAAAGGAAUGUUCAAAUUTT against Psmb8: the z-score is 2.02 (active). Turning to GUCUUGCGUGACAACAUCCTT against H4c14, the z-score was 0.718.

On to GGAGCUCUGUGAAUCUCUUTT against Ska1, for which the z-score is -0.796. The value for GGAGCAGGACGAGAAUCAATT against Cdkn1c was 3.62 (active); that for GGUAAUGGGACUUGGUAGGTT against Olfr1338 was -0.056.

On to GGAGAACAGUCUUGAGAAATT against Crisp3, for which the z-score was -0.712. For the sequence GGAGGCAUUCGCAUAGACGTT against Tra2a, the z-score is 1.68.

In the case of GGAUCUUUACUGCUUUGUGTT against Picalm, the z-score is 2.42 (active). The value for CCAGCAAGUAAAACAAGCUTT against Olfr803 was 0.998; that for CCUCAUGGAUGUUCGUAGATT against P2ry10 was 0.452. The value for CCCAGCAUGGAUCAAGCACTT against Krt73 was 0.864; that for GGAGAAAGAGACGGACAACTT against Fgfr1 was 2.8 (active). Regarding GGAUAUCAUCAUGUCUUUCTT against Otop1, the z-score is 1.29. Turning to CCAUUAAUAAAGCGUGGGUTT against Cacybp, the z-score is 0.562. For GGCAAUACAAACAAGUUCUTT against Klhdc2 the value was 1.05; for GGAUGGUAACCAUCAUAUUTT against Vmn1r54, -0.887; for GGUGUGUGGCCAGAAAGUUTT against Sfi1, -2.83 (active). As to GGGUCACCCAUUAUUUUAUTT against Phyhip, the z-score was -0.899. The value for GGUGAGUAUAUUCAAGUUATT against Ndor1 was 4.36 (active); that for GGACAGCUGGACCUAAAGGTT against Slco4a1 was -0.417; that for CGAGGUCAAUAUCAUUCCATT against Serpinb11 was 0.727.

Regarding GAACUUUUUUUCUGUGAACTT against Olfr175, the z-score was -1.58. The value for GGUUAAAGGAGCAGUCUAUTT against Dbn1 was 0.636; that for CGUGGCUCACAAUAAAUGCTT against Cfd was 0.385. GGACAAAGAUGAAUAUGUGTT against Spag6l: the z-score is -0.34. For GGUCAAAAGUUCUGGACAGTT against Spin4 the value was 5.6 (active). The value for CCAAGAUCGAUCAUUUUGGTT against Gm527 was -0.794; that for GCUUCUAAGCUUUAGAGGGTT against Rassf10 was -1; that for CGCUCAUUUAGACAUAGAGTT against Ass1 was 0.686. For GGGAAAUUGUGUAGCAGCUTT against Slc25a29 the value was -2.76 (active). As to GGGAAAGGAAGUUGUUUUGTT against Epha2, the z-score was 0.878.

In the case of GGUGUGGGUGACAAGGUUATT against Tymp, the z-score was 0.153. For GGAUUCUGAGUGUACGUUUTT against Zfp28 the value was 0.0227; for GGUGUUCGAUGGACGUGAUTT against Bmp1, -0.183.

For the sequence GGCAGAGACCUCAAAACCATT against Selplg, the z-score is -2.33 (active). For GGUCUAGCUCAAAAUCCCATT against Srek1, the z-score is -1.3. Regarding CCCAUUUCACUUCAGUUUGTT against Osbp2, the z-score was -0.253. The value for GGCUUUGUCGUUAAUUUUUTT against Auh was 0.322. For GGUACAUGUAUUGUUUCACTT against Cyp2c38 the value was 2.76 (active); for GACACCCUGUGACACCAAGTT against Sprr1b, -0.597; for GGAAGUAAUCAAUUUGGUGTT against Epm2aip1, 1.36. “GAUAUUCCUGCUCACAGUGTT against Olfr1265”: the z-score was -1.04. In the case of GGAGAGGAAUCAAGUGGUGTT against Lig1, the z-score is -1.04.

Take CCUAAAUUUCCAACAGUCCTT against Tmem81: the z-score was 2.05 (active). On to GAAGCGAUGCUCAGAUCCATT against Serpina1d, for which the z-score is 0.136. As to GGUCAAGAGUGCAUUCAAATT against Olfr1445, the z-score is 0.266. For GAUGGUGUCUAGUGAGAGCTT against Oxct2b, the z-score was -2.01 (active). For GGGAUAAGACAGGAGACUUTT against Slc16a11 the value was 0.227; for GGAGAACCGUAACAACAACTT against Cacna1a, 0.692; for GGACAUAUUGGAUGGUGAUTT against Usp2, -0.847. For “GGAUGGACCUUCAGAAAAGTT against Srrm4” the value was -1.63.

“GGAGGUUCUACCCUGUUCATT against Actr1a”: the z-score is 0.48.

Consider GGACAAAGUUGUUCCUUCUTT against Zfp13, for which the z-score is -2.62 (active).

For GGACAAAGAAAAAGAUUCCTT against Stxbp6, the z-score was -0.169. Turning to GGAUUUAACCCUGAGAUACTT against Grpel2, the z-score is 0.621.

As for GGUUUGGUGUCAGAUGUCATT against Olfr1182, the z-score is -2.32 (active). For GGUUUCUUUCUCUGAGUUUTT against Man2a1, the z-score was 1.62. With CCUAAACUCACUCUUGUGUTT against Chrna6, the z-score was -0.000677. For the sequence GGCCAGAACUUAAAUUUUCTT against Nbr1, the z-score is 0.658. As for GCCAAGCCAUCUCAUUAAATT against Wdr18, the z-score is -0.724. For GGCUUUUCUGGCUAUCCACTT against Anxa7 the value was -0.774. GGCUGGUCAAAAUUUGGAATT against Cdca2: the z-score is -0.9. Regarding GCACUUUACGAGUAUGUAATT against Gnl1, the z-score is -1.74. As to GGCCUUGAAGGAGUAUGAGTT against Atp2a3, the z-score was -2.62 (active). The value for GGGACUUAUGUACAACUUCTT against Idua was 1.53; that for GGCAAAUCCCGUUCACUGATT against Magel2 was -1.08.
